# Screening results from PubChem.
# HCV inhibitor – blocks hepatitis C virus; Huh7.5.1 HCVcc-Cre infection, luciferase reporter, 44 h; Potency, µM (titrated, usually from 41.8 µM), without a hit: at the highest dose activity change, negative = inhibition, actives largely listed as inhibitors; hit rate 3.4% among 340,000; AID 651820; active = well fitted inhibition curve with a large enough effect; inconclusive = small, poorly fitted or top-dose-only effect, or another doubt; inactive = no such curve, though single readings can be large or run the other way; also: potency is read from the fitted curve at half-maximal effect
#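 Antiviral activity was scored by luciferase reporter output from cells infected with HCVcc-Cre (~0.5 moi) in presence of compound, 44 h infection period, cells seeded 1,000/well 4 h prior.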
# Vaccinia mCherry – inhibitors of vaccinia virus infection (mCherry reporter signal); hit rate 0.63% among 310,000; Potency, µM (titrated, usually from 36.5 µM), for inactives: at the highest dose activity change, negative = inhibition, actives largely listed as inhibitors; Vaccinia virus mCherry reporter infection, fluorescence; calls by dose curve; tested in A549 cells; also: potency is read from the fitted curve at half-maximal effect; nearly all actives have a fitted effect of over 35% in size
# Vaccinia Venus – vaccinia inhibition (Venus reporter); Vaccinia virus Venus reporter expression, fluorescence; Potency, µM (doses to about 36.5 µM), inactives show at the highest dose activity change, negative = inhibition, hits mostly inhibitors; hit rate 0.46% among 330,000; AID 720580; calls by dose curve; tested in A549 cells; also: potency is read from the fitted curve at half-maximal effect; nearly all actives have a fitted effect of over 30% in size
# HCMV antiviral – blocks human cytomegalovirus replication | HFF cells, HCMV-luciferase reporter, 72 h; stronger effect = lower value | activity change, negative = inhibition, % at 57.5 µM | hit rate 4.5% among 410,000 | AID 1259415; in the data active = activity change below about -60%; inconclusive = no clear call, values can overlap the other calls; inactive = above about -39%
#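 After 16 h attachment at 37C, HFF cells received test compound and HCMV-luciferase (1 PFU/cell); reporter luminescence read 72 h later, data normalized against buffer-only and known inhibitor Salinomycin.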
# Marburg entry inh – blocks Marburg virus binding to or entry into cells; Potency, µM (highest dose often 37.8 µM), without a hit: top-dose activity change, negative = inhibition, hits mostly inhibitors; hit rate 1.8% among 300,000; Marburg virus pseudotyped entry inhibition, cell reporter; calls by dose curve; tested in HEK293 cells; also: potency is read from the fitted curve at half-maximal effect
# Lassa entry inh – Lassa virus entry inhibition; AID 540256; Lassa virus pseudotype entry inhibition, cell reporter; hit rate 1.2% among 300,000; Potency, µM (series often up to 37.9 µM), without a hit: top-dose activity change, negative = inhibition, actives largely listed as inhibitors; calls by dose curve; tested in HEK293 cells; also: potency is read from the fitted curve at half-maximal effect; nearly all actives have a fitted effect of over 50% in size
# Starred values were filed as active, the others as inactive; i = inactive; u = inconclusive; x = no result given; + = active, no number; [ ] = dose if it differs, or a comment. An excerpt weighted towards active compounds, which were near 7.8% of everything screened. % is scaled to controls: 0 for no effect and ±100 for the full control effect.
SMILES,HCV inhibitor,Vaccinia mCherry,Vaccinia Venus,HCMV antiviral,Marburg entry inh,Lassa entry inh
Nc1ccn(C2OC(COP(=O)(O)O)C(O)C2O)c(=O)n1 (stereo not drawn),u,32µM*,u,-97*,u,-15%[46.1 µM]
Cc1ccc(NC(=S)N(CCCN2CCCC2)Cc2cccn2Cc2ccc(Cl)cc2)cc1Cl,0.56µM*,-16%,-19%,-12,8.9µM*,1.1µM*
CCOc1ccc2nc(NC(=O)c3nc(SCc4ccc(C)cc4)ncc3Cl)sc2c1,x,-23%,-13%,19,1%[46.1 µM],27%[46.1 µM]
COc1cc2cncnc2cc1OCCCCC(N)=O,x,-7%,-18%,x,x,x
Cc1cccc2sc(NC(=O)c3ccc(Cl)s3)nc12,10µM*,i,-6%,90,x,x
CC(=O)c1ccccc1OCC(O)CN1CCN(C(c2ccccc2)c2ccccc2)CC1 (stereo not drawn),10µM*,x,u,-16,u,-25%
COc1cccc(-n2c(SC)nnc2C2CCN(Cc3cccc(OC)c3O)CC2)c1,x,-7%,1%,x,x,x
N/C(Cc1ccc([N+](=O)[O-])cc1)=N\OC(=O)c1ccc([N+](=O)[O-])cc1,u,-8%,-13%,-7,5%,-1%
Cc1cc(C)cc(NC(=O)Nc2ccc(-n3ccc(C(F)(F)F)n3)cc2)c1,u,-5%,u,7,u,u
COc1ccc(-n2c(-c3cccc(F)c3)nc3c(cnn3-c3ccc(C)cc3)c2=O)cc1,x,-14%,-12%,-14,u,-17%[46.1 µM]
O=C(c1cc(C2CC2)nn1-c1ccccc1)N1CCN(Cc2ccc(Cl)cc2)CC1,7.1µM*,x,x,-31,x,x
CCOC(=O)c1ccc(NC(=O)CNNC(=O)COc2ccccc2C)cc1,-3%,x,x,-2,x,x
CCOc1ccc2ccccc2c1/C=N/n1cncn1,11µM*,x,x,-13,3%,0%
COc1ccc(-c2nc(CNS(=O)(=O)c3cccc(F)c3)cs2)cc1,x,-16%,-12%,u,-2%[46.1 µM],-11%[46.1 µM]
COCCn1c(=N)c(C(=O)NCCc2ccc(OC)cc2)cc2c(=O)n3cccc(C)c3nc21,13%,x,2%,29,-10%,-13%
COc1cccc(C(=O)N2CCC[C@H]2C(=O)N2CCC[C@H]2C(=O)N[C@@H](C)c2ccccc2)c1,x,39%,-1%,-8,x,x
COc1ccc(CCNC(=O)C(=O)NCC2OCCN2S(=O)(=O)c2ccc(Cl)cc2)cc1OC (stereo not drawn),8.9µM*,-22%,-26%,-33,x,x
CCOc1cc(CNCCO)ccc1OCC(=O)NC(C)(C)C,-4%,-12%,2%,-17,5%[46.1 µM],17%
Cc1cc(C)n(Cc2ccc(C(=O)N/N=C/c3ccc(-c4ccc([N+](=O)[O-])cc4)o3)o2)n1,u,-3%,-18%,-64*,u,-12%
COc1ccc(CCN2C(=O)c3[nH]nc(-c4ccccc4O)c3C2c2ccccc2)cc1 (stereo not drawn),x,-29%,-28%,-22,-29%[46.1 µM],u
O=C(C[C@H]1C[C@H](C(=O)N2CCOCC2)[C@@]2(CCC3CCCC3)c3[nH]c4cc(-c5ccco5)ccc4c3CCN2C1=O)NCc1ccco1,-26%,u,-18%,-7,1%,x
O=C1c2ccccc2NC(c2ccccc2)N1Cc1ccccc1 (stereo not drawn),-19%,-3%,-17%,48,2%,u
Cc1ccc(-n2c(Cl)c(Cl)nc(Cl)c2=O)cc1,7.1µM*,u,u,x,u,7.3µM*
COc1ccc(CCC(=O)Nc2ccc(S(=O)(=O)N3CCOCC3)cc2)cc1,-19%,-24%,-4%,53,-1%[46.1 µM],-12%[46.1 µM]
CCCN(CCC)c1ccc(/C=C/c2sc3ccccc3[n+]2CCCCI)cc1,x,i,i,x,x,x
SMILES,HCV inhibitor,Vaccinia mCherry,Vaccinia Venus,HCMV antiviral,Marburg entry inh,Lassa entry inh
Cc1ccc(-c2cnc(C(O)c3ccc(Cl)cc3C)[nH]2)cc1 (stereo not drawn),x,i,-13%,17,x,x
COc1ccccc1Nc1ncnc2scc(-c3ccc(F)cc3)c12,x,2%,-1%,-83*,x,5%[46.1 µM]
O=C(c1cccs1)c1no[n+]([O-])c1C(=O)c1cccs1,10µM*,i,u,x,-14%,-5%
Cc1c(NC(=O)c2cc(-n3cnnc3)ccc2Cl)cccc1-c1nc2ccccc2o1,u,u,-18%,38,-26%,-19%
CC(=O)c1cccc(NC(=O)c2c(C)nn(-c3ccc(F)cc3)c2-n2cccc2)c1,x,-12%,-1%,-11,x,19%[46.1 µM]
N#C/C(=C\c1ccncc1)c1nc2ccccc2o1,9%,i,13%,178,-18%[46.1 µM],-30%
Cc1oc(C(C)(C)C)cc1C(=O)NC1CCN(Cc2ccccc2)CC1,u,u,-28%,-25,10µM*,u
COc1ccc(CN(C)C[C@@H]2OCCCC[C@H](C)Oc3ccc(NC(=O)Nc4ccc(F)cc4)cc3C(=O)N([C@H](C)CO)C[C@H]2C)cc1,x,i,-19%,-102*,x,x
CCCSCCCNC(=O)c1ccc2c(c1)nc1n2CCCCC1,x,-10%,-9%,46,x,-1%[46.1 µM]
Cc1ccc(Nc2sc(C(=O)c3ccccc3)c(N)c2C(=O)Nc2ccc(Cl)cc2)cc1,x,u,u,-103*,x,-6%[46.1 µM]
Cc1nn2c(NCCN(C)C)c3c(nc2c1-c1ccccc1)CCCC3,7.1µM*,-25%,-13%,u,10µM*,-16%[46.1 µM]
COc1ccc(C(=O)Nn2c(SCC(=O)NCc3ccco3)nc3ccccc3c2=O)cc1,-15%,-8%,-6%,-73*,0.4µM*,1µM*
COc1ccc(-c2c(C)nn3c(C)cc(C)nc23)cc1,11µM*,-16%,-14%,-30,13%,6%
CCOc1ccc(NC(=O)N2CC=C(c3c[nH]c4ccccc34)CC2)cc1,x,-8%,-21%,0,x,-26%[46.1 µM]
Cc1cc(C)nc(SCc2cn3c(C)cccc3n2)n1,-13%,-18%,-9%,-12,-4%,-6%
COc1ccc(CNC(=O)c2cccc3c(-c4cccnc4)coc23)cc1OC,x,-26%,u,-86*,x,x
Cc1ccc(OCC(=O)N/N=C\c2c(C)n(C)c3ccccc23)c([N+](=O)[O-])c1,16µM*,x,x,x,10µM*,-18%
COc1ccc(OCC(=O)O/N=C(\N)Cc2ccc(Cl)cc2)cc1,5%,-19%,-12%,43,-20%[46.1 µM],2%
Cc1nc(N2CCN(C(=O)c3ccco3)CC2)c2c3c(sc2n1)CCC3,u,x,u,-65*,10µM*,u
Cc1ccc(S(=O)(=O)CC(=O)Nc2sc3c(c2C(N)=O)CCCC3)cc1,x,i,-8%,+,x,-3%[46.1 µM]
Cc1cc(Cl)ccc1NC(=O)c1cccc(NC(=O)N2CCSc3ncccc32)c1,x,-10%,-7%,u,x,-9%[46.1 µM]
COc1ccc(CCn2c(SCC(=O)Nc3cc(C)on3)nc3ccccc3c2=O)cc1OC,14%,-14%,-11%,19,10%,3%
O=C(NNc1cc(Cl)cc(Cl)c1)c1sccc1Cl,x,-18%,-15%,x,x,x
CC(C)(C)n1nnnc1C(c1ccc(C(F)(F)F)cc1)N(Cc1ccccc1)Cc1ccco1 (stereo not drawn),u,x,-2%,-82*,u,u
